Source: PubChem BioAssay (NCI)
This is part of a sample that, as a whole, favours compounds with a hit. Of some 83,000 tested, about 20% had one in any assay.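 Percent growth is the endpoint: 0 to 100 indicates growth inhibition (40 means 60% inhibition), 0 means no net growth, and negative values indicate cell death.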 Active and inactive are the calls of the source. The calls were made as follows: active = growth percent below 10; inactive = the rest.

The molecules below were run on 786-0 renal (assay: NCI-60 one-dose screen, 48 h (100 = growth as untreated, 0 = no growth, -100 = all killed)). Settings: 10 µM unless noted.
COc1cc(/C=C/C(=O)c2c(C)n([O-])c3ccc(Cl)cc3[n+]2=O)cc(OC)c1OC was tested, and the growth was 94.4% (inactive). With COc1ccc2ncccc2c1Cc1c(OC)ccc2ncccc12 the growth was 89.1% (inactive). In the case of C=C1CC[C@@H]2[C@](C)(COC(C)=O)[C@H](OC(C)=O)CC[C@@]2(C)[C@@H]1CC(NCc1ccccc1)C1=CCOC1=O (stereo not given in full), the growth is reported as 71.4% (inactive). In the case of CCOC(=O)c1sc(NC(=O)COc2cccc(/C=C3\Cc4ccc(Cl)cc4C3=O)c2)nc1C, the growth is reported as 99.5% (inactive). With O=C(Nc1cccc(-n2cc(-c3ccncc3)c(-c3cc(O)cc(Cl)c3)n2)c1)Nc1ccc(Cl)c(Cl)c1 the growth was -72.1% (active). O=c1ccn(C2CC=C(CO)O2)c(=O)[nH]1 (stereo not given) was tested, and the growth was 93.4% (inactive). In the case of COC(=O)[C@H](Cc1cn(C)cn1)NC(=O)[C@@H](NC(=O)Nc1cc(C(F)(F)F)cc(C(F)(F)F)c1)C(C)C, the growth is reported as -90.6% [100 µM] (active). For O=c1c2ccccc2c2nccn2c2cc(Cl)ccc12, the growth was 91.6% (inactive). With [N-]=[N+]=NCc1ncc(-c2ccc(C(F)(F)F)cc2)c(NC2CCCCCC2)n1 the growth was 68.7% [50 µM] (inactive). For CN(C)CCC(=O)Nc1ccc(-n2cc(-c3cccc(NC(=S)Nc4cccc(-c5cn(-c6ccc(NC(=O)CCN(C)C)cc6)nn5)c4)c3)nn2)cc1, the growth was 101% (inactive). C/C(=C\CCc1ccoc1)CC/C=C(\C)CCCNc1ccc(F)cc1 was tested, and the growth was 95.1% (inactive). COP(=O)(OC)C(c1ccccc1)(c1ccccc1)c1ccccc1 was tested, and the growth was 93.3% (inactive). With COc1cc(/C=C2\CN(S(=O)(=O)c3ccc(C)cc3)C/C(=C\c3cc(CN4CCOCC4)c(O)c(OC)c3)C2=O)cc(CN2CCOCC2)c1O the growth was -54.3% (active). CCCCCc1c(C)[nH]c(/C=C2\N=C(c3ccc[nH]3)C=C2Oc2ccccc2)c1C was tested, and the growth was -76.3% [100 µM] (active). CCCCCCCSc1ncnc2[nH]ncc12 was tested, and the growth was 76.3% (inactive). For COc1cccc(/C=N\NC(=O)c2ccncc2)c1O, the growth was 35.5% (inactive). With Cc1cc(=O)oc2cc(OCCn3c(C)nn(-c4ccc(Cl)cc4)c3=O)ccc12 the growth was 32.9% (inactive). For CC1CC=CCC1C1OCC(C)(C)CO1 (stereo not given), the growth was 97.6% (inactive). In the case of O=C1CSC(c2ccccc2Cl)N1c1nnc(Cn2nnc3ccccc32)o1 (stereo not given), the growth is reported as 88.7% (inactive). With O=C1Nc2ccc(C(=O)O)c(O)c2C1=O the growth was 109% (inactive). For ICCC(c1ccccc1)(c1ccccc1)c1ccccc1, the growth was 43.8% (inactive). With O=C(Oc1cccc2ccccc12)c1ccccc1C(=O)c1ccccc1 the growth was 103% (inactive). COc1ccc(C(=O)/C=C/c2ccc(C)cc2)cc1OC was tested, and the growth was 85.3% (inactive). O=C(Nc1nc2c(C(F)(F)F)cccc2s1)c1cc(Cl)ccc1O was tested, and the growth was 1.42% (active). With CCOC(=O)C1C(=O)NC(C(=O)OCC)(C(=O)OCC)C1CC (stereo not given) the growth was 107% (inactive). For O=C(CNC(=O)c1cccc2ccccc12)Nc1ccccc1Oc1cccc(O)c1, the growth was 19.6% [5 µM] (inactive). In the case of CC(=O)Nc1c(Cl)cc2c(c1Cl)Cc1cc([N+](=O)[O-])ccc1-2, the growth is reported as 77.9% (inactive). COc1cc2c(cc1OC)C(CC1(O)CCCCC1)N(S(=O)(=O)c1ccc(C)cc1)CC2 (stereo not given) was tested, and the growth was 29.7% [100 µM] (inactive). For NC(=O)NC1(C(=O)O)CCCC1, the growth was 107% (inactive). In the case of COc1ccc(N2CCN(CC(=O)N3CCN(c4nnc(-c5ccc(Cl)cc5)c(-c5ccc(Cl)cc5)n4)CC3)CC2)cc1, the growth is reported as 60.4% (inactive). In the case of Oc1ccc(/C=N/Nc2nc3ccccc3s2)c(O)c1, the growth is reported as 38.3% (inactive). For Nc1ccccc1-c1ccn[nH]1, the growth was 98.9% (inactive). Nc1ccc2c(c1)Cc1cc(Cl)c(Cl)cc1-2 was tested, and the growth was 59.7% (inactive). O=C1C=CC(=O)N1c1ccccc1N1C(=O)C=CC1=O was tested, and the growth was 110% (inactive). Clc1ccc2c(c1)C(Br)c1cc(Cl)cc(Cl)c1-2 (stereo not given) was tested, and the growth was 84.9% (inactive). With NS(=O)(=O)c1ccc(-n2ncc3c(NC4CCCCC4)ncnc32)cc1 the growth was 81% (inactive). For COc1cccc(CCN2C(=O)CCC3=C2CCC3=O)c1, the growth was 97.6% (inactive). For O=C(C(=O)c1cc(Br)ccc1O)c1cc(Br)ccc1O, the growth was 61.2% (inactive). With O=CN1N=C(c2ccc(Cl)cc2)CC1c1cccc(Nc2ccnc3cc(Cl)ccc23)c1 (stereo not given) the growth was 20.5% (inactive). For CCN(CC)CCNCC(=O)Oc1ccc(/C=C/C(=O)CC(=O)/C=C/c2ccc(OC(=O)CNCCN(CC)CC)c(OC)c2)cc1OC, the growth was -34.9% (active).
